# Vif-A3G inh: Vif-A3G binding inhibition; Q9HC16; HeLa A3G-eYFP + Vif (tagged APOBEC3G with the HIV-1 protein that degrades it), YFP fluorescence, overnight; Potency, µM (highest dose often 46.1 µM), without a hit: at the highest dose activity, negative = active, hits mostly inhibitors; 0.076% of 410,000 active; also: potency is read from the fitted curve at half-maximal effect; % is scaled to controls: 0 for no effect and ±100 for the full control effect; nearly all actives have a fitted effect of over 60% in size
# Target sequence (Q9HC16 whole entry, looked up): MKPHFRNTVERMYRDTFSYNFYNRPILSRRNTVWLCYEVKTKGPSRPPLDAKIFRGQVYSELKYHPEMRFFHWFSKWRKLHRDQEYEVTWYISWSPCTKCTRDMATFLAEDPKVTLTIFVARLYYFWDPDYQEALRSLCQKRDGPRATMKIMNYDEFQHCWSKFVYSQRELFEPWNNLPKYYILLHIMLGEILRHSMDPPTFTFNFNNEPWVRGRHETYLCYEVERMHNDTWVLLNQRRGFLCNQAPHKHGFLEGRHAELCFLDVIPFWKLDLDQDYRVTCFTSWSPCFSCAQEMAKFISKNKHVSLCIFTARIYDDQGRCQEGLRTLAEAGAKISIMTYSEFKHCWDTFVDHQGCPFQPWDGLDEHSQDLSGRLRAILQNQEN
#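 HeLa cells stably expressing Vif and C-terminally eYFP-tagged A3G, seeded overnight at 37 deg C, then exposed to compound by pintool overnight at 37 deg C. Rise in yellow fluorescence (Ex 488/Em 500-530, Acumen) marks blocked Vif-driven A3G degradation.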
# Vif-APOBEC3F blk: blocks the Vif interaction with APOBEC3F; Potency, µM (series often up to 46.1 µM), for inactives: top-dose activity, negative = active; AID 602313; HeLa A3F-eYFP + Vif (tagged APOBEC3F with the HIV-1 protein that degrades it), YFP fluorescence increase; 0.2% of 390,000 active; also: potency is read from the fitted curve at half-maximal effect; % of control where 0% means no effect; nearly all actives have a fitted effect of over 65% in size
#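 HeLa cells stably expressing Vif plus C-terminally eYFP-tagged A3F were seeded, incubated overnight at 37 deg C, dosed with compound, incubated overnight again at 37 deg C. Yellow fluorescence (Ex 488/Em 500-530) reported blocked Vif-mediated A3F-eYFP degradation.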
# TRPML1 ag: human mucolipin-1 channel agonism | activation, % (no concentration beside the values) | Q9GZU1 | 0.12% of 410,000 active | TRPML1-expressing cells, Ca2+ dye fluorescence, FDSS | AID 624414; in the data active = activation above about 50%; inconclusive = mostly about 30% to 49%; also: 0% is about no effect
#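 TRPML1-DL cells, Tet-induced overnight (~16 h, 37 degrees C), loaded 45-90 min at room temperature with Ca8 no-wash calcium dye plus quencher. FDSS fluorescence: 10 s baseline, compound pin-transfer, 110 s agonist read, then EC80 54-4 (4uM final) and 110 s antagonist read.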
# TRPML1 inh: blocks the human TRPML1 channel. activity change, negative = inhibition, % (test concentration not listed). AID 624415. 0.02% of 390,000 active. Q9GZU1. TRPML1-inducible cells, Ca2+ dye fluorescence, FDSS; active compounds read low; inhibition of EC80 agonist-evoked calcium signal; in the data active = activity change below about -50%; inconclusive = between about -30% and that limit;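 also: stimulus is agonist 54-4 at its EC80 concentration; % is scaled to controls: 0 for no effect and ±100 for the full control effect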
#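 Tet-induced TRPML1-DL cells loaded with Ca8 no-wash calcium dye were read kinetically on FDSS. Compound addition was followed by EC80 agonist 54-4 (4 uM final); inhibition was read over 110 s.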
# A-T KAP1 phos: potential ataxia-telangiectasia treatment; F2112 A-T fibroblasts, KAP-1 phosphorylation AlphaLISA; neocarzinostatin DNA damage 30 min before lysis; Potency, µM (titrated, usually from 57.5 µM), for inactives: at the highest dose activation, most hits filed as activators; 0.19% of 320,000 active; also: potency is read from the fitted curve at half-maximal effect; % of control where 0% means no effect; nearly all actives have a fitted effect of over 45% in size
#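 ATM-like activity read as KAP-1 phosphorylation via AlphaLISA donor/acceptor antibody pairs after lysis and 6 hr at 25C. Cells were ATM-null patient fibroblasts (F2112, hTERT), dosed 60 min, then exposed to the DSB inducer NCS for 30 min.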
# * marks the source's active call; other numbers are inactive results; ? = inconclusive; nt = no result shown. A selection: hits, their analogues and other compounds. The true share with any hit is near 0.54%. Unless noted, calls follow the shape of the dose curve; as a rule, active = well fitted curve in the direction sought with a large enough effect; inconclusive = small, poorly fitted or top-dose-only effect, or another doubt; inactive = no such curve, though single readings can be large; an effect the other way counts as inactive or inconclusive.
SMILES,Vif-A3G inh,Vif-APOBEC3F blk,TRPML1 ag,TRPML1 inh,A-T KAP1 phos
COc1ccc(-c2noc(-c3ccc(NCc4ccco4)c([N+](=O)[O-])c3)n2)cc1OC,5%,1%,-1,8,nt
O=S(=O)(Nc1nc2ccccc2nc1-[n+]1ccccc1)c1ccc(Cl)cc1,1%,-23%,2,3,6%
CSc1nnc(N2C(=O)C(O)=C(C(=O)c3ccco3)C2c2ccccc2F)s1 (configuration not stated),-16%,-10%,12,6,-13%
COc1ccccc1NC(=O)CSc1nc2c(oc3ccccc32)c(=O)n1-c1ccc(C)cc1,8%,5%,-1,-11,nt
CCOC(=O)/C=c1\s/c(=C\c2ccc(C#N)cc2)c(=O)n1CC(=O)NCc1ccco1,1%,7%,0,-14,11%
CCCCn1nnnc1C(c1ccccc1)N1CCN(Cc2c(F)cccc2Cl)CC1 (configuration not stated),nt,nt,57*,nt,nt
COc1cc(NC(=O)c2cc(C3CC3)nc3c2c(C)nn3-c2ccc(C)cc2)cc(OC)c1,nt,nt,1,44,nt
COc1ccc2nc(N3CCCCC3)c(C#N)cc2c1,-7%,-19%,62*,-12,20µM*
NC(Cc1ccccc1)C(O)c1ccco1 (configuration not stated),-3%,nt,1,-25,nt
O=[N+]([O-])c1ccc(C2=Nc3cc(Cl)ccc3OC2)cc1,-5%,25µM*,1,40,0%
Cc1cccc(C)c1Nc1nc2ccccc2nc1NS(=O)(=O)c1ccccc1,-15%,11µM*,1,-15,nt
CC(C)(C)n1ncc2c(=O)n(Cc3ccc(SC(F)(F)F)cc3)cnc21,0%,nt,2,31,nt
Cc1ccc(N2CCN(C(=O)Cn3ncc4c([nH]c5ccc(C)cc54)c3=O)CC2)c(C)c1,6%,0%,3,-7,nt
O=C1c2ccccc2-c2nc3ccccc3cc21,-8%,2.8µM*,-1,-5,6%
Cc1cccc(NS(=O)(=O)c2ccc3c(c2)OCC(C(=O)N2CCCC2)O3)c1C (configuration not stated),4%,0%,0,-15,nt
CC1C(c2ccccc2)N(C)C(c2ccccc2)CC1(O)c1ccccc1 (configuration not stated),-14%,?,0,-14,10µM*
CCOC(=O)N1CCN(c2cc(NCCC(=O)O)c3c4c(onc24)-c2ccccc2C3=O)CC1,?,7.1µM*,-1,2,-12%
Oc1ccc(NCc2ccc(OCc3ccccc3)cc2)cc1,?,1%,1,-20,40µM*
Cc1cccc(C(=O)N(Cc2ccccc2F)C2CCS(=O)(=O)C2)c1 (configuration not stated),-1%,-1%,-1,20,nt
O=C(c1cccc([N+](=O)[O-])c1)N1c2ncnn2C2(CCCCC2)[C@@H]2CCCC[C@@H]21,1%,-5%,0,5,nt
CCC[C@@H]1CCCC/C=C\CCCC(=O)OCCN1C(=O)OC(C)(C)C,0%,-22%,7,-13,25µM*
Cc1ccc(-c2ccc(/C=N/NC(N)=S)o2)cc1,-19%,5.6µM*,3,37,-3%
CC(C)n1cc(C(=O)c2ccccc2O)cc(C#N)c1=O,0%,13%,0,11,3%
CN1C(C(=O)NCC2CC2)CC2Cn3c(nc4cc(Cl)c(Cl)cc43)C21 (configuration not stated),3%,-7%,-1,-7,35µM*
COc1ccc(N=Nc2nc3ccc(Br)cc3n2C)cc1,-5%,7%,54*,-6,1%
SMILES,Vif-A3G inh,Vif-APOBEC3F blk,TRPML1 ag,TRPML1 inh,A-T KAP1 phos
CCCNC(=O)Cn1c(=O)/c(=C/c2ccc(-c3cccc([N+](=O)[O-])c3)o2)s/c1=C\C(=O)C(C)(C)C,-7%,?,1,-4,nt
COc1ccc(CNC(=O)C2CCN(c3nc4ccc(C)cc4[nH]3)CC2)cc1,-8%,-2%,-1,7,nt
CCc1cc2c(=O)c(-c3nc4ccccc4n3C)c(C)oc2c(CN(CC)CC)c1O,0%,0%,-1,33,-9%
Fc1ccc(C2=CC(c3ccco3)n3ncnc3N2)cc1 (configuration not stated),-9%,-21%,4,36,-6%
COc1cc2c(c(OC)c1)C(c1cccc(F)c1F)CC(=O)N2 (configuration not stated),3%,3%,57*,-13,nt
CN1C2CCC1/C(=C/c1cccn1C)C(=O)/C2=C\c1cccn1C,?,22µM*,?,9,-19%
CCCCN(C)CCCNC(=O)C1CCN(c2nc3ccc(CC)cc3s2)CC1,5%,0%,0,22,nt
CCn1c(=N)n(CC(=O)c2ccc(Cl)c(Cl)c2)c2ccccc21,6%,?,1,22,28µM*
CCCCCCSc1cccc(-c2nc3cc(C)ccn3c2NCc2ccccc2)c1,-2%,?,1,41,20µM*
CCCc1cc(C(=O)Nc2ccccc2SC)no1,-4%,0%,2,-3,40µM*
c1ccc(CCc2ccccc2-c2nc(-c3cccnc3)no2)cc1,-19%,nt,2,43,40µM*
CCC(=O)N1N=C(c2cccs2)CC1c1ccco1 (configuration not stated),-6%,-10%,1,45,5%
CC(=O)OC[C@]12CC[C@H]3[C@@](C)(CC[C@H]4C(C)(C)CCC[C@]34C)[C@@H]1C[C@H](C1=CC(=O)O[C@H]1OC(C)=O)O2,nt,nt,nt,nt,35µM*
Cc1cc2c(cc1C)NC(CC(=O)NCc1ccccc1)C(=O)N2 (configuration not stated),3%,28µM*,0,9,6%
Cn1cc(/C=C/c2ccc3ccccc3n2)c2ccccc21,?,nt,9,nt,nt
CCCCOc1ccc(-c2cc(C(F)(F)F)c(C#N)c(SCC(=O)O)n2)cc1,-9%,11µM*,0,-1,-5%
Cc1cc(/C=C/c2ccccc2)nc2ccccc12,-11%,nt,0,nt,nt
Cc1ccc2c(c1)N(C(=O)NCc1ccccc1)CCO2,-1%,5%,0,10,nt
CCOC(=O)[C@]12CCC=C1N(CCC1=CCCCC1)C(=O)[C@H](CC(=O)N1CCSCC1)C2,nt,nt,-1,nt,nt
O=c1oc2c(CN3CCCC3)c(O)ccc2cc1-c1ccccc1,-1%,0%,6,-7,nt
